Source: PubChem BioAssay
Inconclusive results are not listed. Calls of active or inactive are those of the source.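 Rule for the calls, unless noted: active = normalized viability below 100% at a tested concentration; inactive = the rest.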

How the values were obtained:
[1] = P. berghei load reduction in hepatocytes – cell-based, HepG2, luciferase luminescence, HepG2 viability, primary screen (AID 624349; in the data active = parasite load remaining mostly below about 12%, no sharp cut-off; inactive = mostly above about 10%;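 note: 100% = mean of DMSO negative control wells on the same plate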); settings: P. berghei liver stage in HepG2, luciferase luminescence, concentration not given here; parasite load remaining: stronger effect = lower value; viability: measured here: HepG2 viability without parasites
[2] = EMT-state selective cytotoxicity in co-culture – imaging, PC-3E GFP, TEM4-18 mCherry, primary screen (AID 1345086;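 active = compounds killing one labelled cell type while sparing the other, by normalised counts and ratio limits, not self-fluorescent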;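 note: cells exposed to compound for 72 h before imaging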;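 for red/green cell ratio (normalised): normalised mesenchymal count divided by normalised epithelial count so high means epithelial killing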); settings: PC-3E GFP / TEM4-18 mCherry co-culture, imaging cell counts, at 1 µM
[3] = viability loss in pontine glioma line – cell-based, SU-DIPG-XVII, MIPE5.0, CellTiter-Glo, qHTS, dose response (AID 1347060; cut-off not given, nearly all actives have AC50 up to about 26 µM;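 note: cells exposed to compound for 48 hours before viability readout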); settings: CellTiter-Glo ATP luminescence
[4] = viability loss in pontine glioma line – cell-based, JHH-DIPG-1, MIPE4.0, CellTiter-Glo, qHTS, dose response (AID 1347062; cut-off not given, nearly all actives have AC50 up to about 27 µM); settings: JHH-DIPG-1 viability, CellTiter-Glo ATP luminescence
[5] = viability loss in pontine glioma line – cell-based, SU-DIPG-XXV, MIPE5.0, CellTiter-Glo, qHTS, dose response (AID 1347065; cut-off not given, nearly all actives have AC50 up to about 26 µM;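 note: cells exposed to compound for 48 hours before ATP readout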); settings: CellTiter-Glo ATP luminescence
[6] = growth inhibition of DIPG cells – cell-based, MIPE4.0 library, CellTiter-Glo luminescence, qHTS (AID 1347066; cut-off not given, nearly all actives have AC50 up to about 30 µM;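 note: cells exposed to compound for 48 hours before readout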); settings: SU-DIPG-VI viability, CellTiter-Glo ATP luminescence
[7] = JHH-DIPG-1 glioma cell viability, MIPE5.0 library, CellTiter-Glo luminescence, qHTS (AID 1347067; cut-off not given, nearly all actives have AC50 up to about 26 µM;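 note: cells exposed to compound for 48 hours before readout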); settings: JHH-DIPG-1 glioma viability, CellTiter-Glo ATP luminescence
[8] = growth inhibition of DIPG cells – cell-based, MIPE5.0 library, qHTS (AID 1347068; cut-off not given, nearly all actives have IC50 up to about 30 µM); settings: SU-DIPG-XXV viability
[9] = viability loss with induced miR-34 in A549 – imaging, A549 dox-inducible miR-34, nuclei and caspase counts, primary screen (AID 1347080;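 active = compounds whose cell count with miR-34 switched on is under 0.7 times the count with it off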); settings: A549 miR-34 inducible, Hoechst nuclei count, 48 h
[10] = drug combination growth inhibition, ovarian cancer – cell-based, oncology-focused library, rucaparib conditional, profiling panel (AID 1508598); settings: patient-derived ovarian cancer cells, CellTiter-Glo viability, 144 h, stronger effect = lower value
[11] = biological target: NAD(+) hydrolase SARM1 (Homo sapiens) (UniProt Q6SZW1); test: blocking NAD cleavage by SARM1 SAM-TIR – cell lysate, NAD-Glo luminescence (AID 1508614;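 active = compound whose remaining NAD level is above about 45 nM, limit read from the data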;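 note: higher remaining NAD means stronger inhibition of SARM1 NADase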); settings: SAM-TIR HEK293T lysate NADase, at 1 µM, stronger effect = higher value
[12] = biological target: Mitogen-activated protein kinase 7 (Homo sapiens) (UniProt Q13164); test: Gal4-ERK5 driven luciferase induction – cell-based, HTS, primary screen (AID 1508626;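 active = luciferase signal above three times the same-plate solvent-only control wells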;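 note: luciferase driven by Gal4-ERK5 fusion binding five Gal4 sites before minimal TATA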); settings: HeLa Gal4-ERK5 transactivation, 18 h, at 5 µM, stronger effect = higher value
Mitogen-activated protein kinase 7 (Homo sapiens), sequence (Q13164 whole entry, looked up, the tested form may be a part): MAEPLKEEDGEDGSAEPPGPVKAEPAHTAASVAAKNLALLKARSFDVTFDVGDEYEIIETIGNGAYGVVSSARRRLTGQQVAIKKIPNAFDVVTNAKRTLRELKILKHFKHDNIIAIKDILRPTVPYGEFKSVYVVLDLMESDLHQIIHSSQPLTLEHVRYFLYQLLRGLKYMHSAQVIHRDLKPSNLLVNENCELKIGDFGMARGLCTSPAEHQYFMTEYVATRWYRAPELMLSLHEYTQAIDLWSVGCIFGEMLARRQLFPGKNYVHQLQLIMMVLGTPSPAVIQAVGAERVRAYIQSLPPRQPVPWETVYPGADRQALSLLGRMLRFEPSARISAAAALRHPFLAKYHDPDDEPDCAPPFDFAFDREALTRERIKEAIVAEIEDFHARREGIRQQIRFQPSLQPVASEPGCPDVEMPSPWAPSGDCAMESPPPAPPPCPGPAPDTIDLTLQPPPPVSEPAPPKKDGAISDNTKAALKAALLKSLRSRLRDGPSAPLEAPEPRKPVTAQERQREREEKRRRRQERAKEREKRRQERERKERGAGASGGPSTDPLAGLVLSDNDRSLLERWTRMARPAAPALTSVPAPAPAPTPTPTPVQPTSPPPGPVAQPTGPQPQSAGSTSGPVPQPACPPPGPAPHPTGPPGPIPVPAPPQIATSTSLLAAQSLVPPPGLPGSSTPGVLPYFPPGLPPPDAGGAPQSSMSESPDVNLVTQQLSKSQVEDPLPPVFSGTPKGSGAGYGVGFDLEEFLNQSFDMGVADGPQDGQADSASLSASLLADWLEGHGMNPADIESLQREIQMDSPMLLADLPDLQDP

NAD(+) hydrolase SARM1 (Homo sapiens), sequence (Q6SZW1 whole entry, looked up, the tested form may be a part): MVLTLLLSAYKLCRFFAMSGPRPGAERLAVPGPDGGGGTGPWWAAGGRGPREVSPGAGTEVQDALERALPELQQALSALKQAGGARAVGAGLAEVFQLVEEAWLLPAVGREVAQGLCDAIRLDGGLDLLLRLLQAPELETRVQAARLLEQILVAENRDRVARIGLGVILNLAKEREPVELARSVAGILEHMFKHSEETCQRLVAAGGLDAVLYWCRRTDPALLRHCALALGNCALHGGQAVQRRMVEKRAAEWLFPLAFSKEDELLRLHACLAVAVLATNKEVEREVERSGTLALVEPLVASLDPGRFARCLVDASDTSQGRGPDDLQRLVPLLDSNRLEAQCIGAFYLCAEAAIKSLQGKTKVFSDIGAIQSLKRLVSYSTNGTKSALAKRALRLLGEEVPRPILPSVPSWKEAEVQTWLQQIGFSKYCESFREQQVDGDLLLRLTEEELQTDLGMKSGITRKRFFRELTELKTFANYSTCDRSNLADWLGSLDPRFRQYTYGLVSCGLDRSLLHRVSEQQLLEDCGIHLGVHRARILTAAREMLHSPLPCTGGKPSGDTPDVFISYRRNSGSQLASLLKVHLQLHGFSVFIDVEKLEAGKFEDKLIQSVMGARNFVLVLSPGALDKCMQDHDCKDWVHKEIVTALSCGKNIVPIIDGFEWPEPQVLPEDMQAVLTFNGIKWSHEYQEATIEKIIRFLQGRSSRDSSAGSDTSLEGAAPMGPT

Nc1nc(F)nc2c1ncn2[C@@H]1O[C@H](COP(=O)(O)O)[C@@H](O)[C@@H]1O
1470: cell count ([9]; measured here: total cells without miR-34 induction)
1.01: fold change ([9]; measured here: relative caspase fold change +Dox/-Dox)
0.92: normalised cell number ([2]; measured here: mesenchymal TEM4-18 mCherry cell survival)
105%: viability [1]
0.86: normalised cell number ([2]; measured here: epithelial PC-3E GFP cell survival)
inactive: parasite load remaining [1] 22.2% | red/green cell ratio (normalised) ([2]; actives lie on both sides, counts scaled to control wells, 1 = unselective) 1.06 | outcome [4] | outcome [5] | outcome [6] | outcome [7] | outcome [8] | fold change ([9]; stronger effect = lower value, cell number ratio, induced over uninduced) 1.07 | viability ([10]; at 0.000305 µM, OCI-C5x cells, with rucaparib 10 µM, 100% = cells with rucaparib alone) 107% | viability ([10]; at 0.000305 µM, OCI-C5x cells, without rucaparib) 110% | viability ([10]; at 0.000305 µM, OCI-P5x cells, with rucaparib 20 µM, 100% = cells with rucaparib alone) 111% | viability ([10]; at 0.000305 µM, OCI-P5x cells, without rucaparib) 109% | viability ([10]; at 0.00122 µM, OCI-C5x cells, with rucaparib 10 µM, 100% = cells with rucaparib alone) 107% | viability ([10]; at 0.00122 µM, OCI-C5x cells, without rucaparib) 109% | viability ([10]; at 0.00122 µM, OCI-P5x cells, with rucaparib 20 µM, 100% = cells with rucaparib alone) 106% | viability ([10]; at 0.00122 µM, OCI-P5x cells, without rucaparib) 109% | viability ([10]; at 0.00488 µM, OCI-C5x cells, with rucaparib 10 µM, 100% = cells with rucaparib alone) 105% | viability ([10]; at 0.00488 µM, OCI-C5x cells, without rucaparib) 111% | viability ([10]; at 0.00488 µM, OCI-P5x cells, with rucaparib 20 µM, 100% = cells with rucaparib alone) 107% | viability ([10]; at 0.00488 µM, OCI-P5x cells, without rucaparib) 110% | viability ([10]; at 0.0195 µM, OCI-C5x cells, without rucaparib) 111% | viability ([10]; at 0.0195 µM, OCI-P5x cells, with rucaparib 20 µM, 100% = cells with rucaparib alone) 109% | viability ([10]; at 0.0195 µM, OCI-P5x cells, without rucaparib) 108% | viability ([10]; at 0.0781 µM, OCI-C5x cells, with rucaparib 10 µM, 100% = cells with rucaparib alone) 101% | viability ([10]; at 0.0781 µM, OCI-C5x cells, without rucaparib) 112% | viability ([10]; at 0.0781 µM, OCI-P5x cells, with rucaparib 20 µM, 100% = cells with rucaparib alone) 109% | viability ([10]; at 0.0781 µM, OCI-P5x cells, without rucaparib) 110% | viability ([10]; at 0.313 µM, OCI-P5x cells, with rucaparib 20 µM, 100% = cells with rucaparib alone) 106% | viability ([10]; at 0.313 µM, OCI-P5x cells, without rucaparib) 107% | viability ([10]; at 1.25 µM, OCI-P5x cells, with rucaparib 20 µM, 100% = cells with rucaparib alone) 114% | viability ([10]; at 1.25 µM, OCI-P5x cells, without rucaparib) 111% | viability ([10]; at 5 µM, OCI-P5x cells, with rucaparib 20 µM, 100% = cells with rucaparib alone) 106% | remaining NAD [11] 10 nM | luciferase signal [12] 52 AU
1570: cell count ([9]; measured here: total cells with miR-34 induction, stronger effect = lower value)
active: AC50 [3] 18.6 µM | viability ([10]; at 0.0195 µM, OCI-C5x cells, with rucaparib 10 µM, 100% = cells with rucaparib alone) 97% | viability ([10]; at 0.313 µM, OCI-C5x cells, with rucaparib 10 µM, 100% = cells with rucaparib alone) 87.1% | viability ([10]; at 0.313 µM, OCI-C5x cells, without rucaparib) 98.3% | viability ([10]; at 1.25 µM, OCI-C5x cells, with rucaparib 10 µM, 100% = cells with rucaparib alone) 82.9% | viability ([10]; at 1.25 µM, OCI-C5x cells, without rucaparib) 78% | viability ([10]; at 5 µM, OCI-C5x cells, with rucaparib 10 µM, 100% = cells with rucaparib alone) 58.5% | viability ([10]; at 5 µM, OCI-C5x cells, without rucaparib) 59.8% | viability ([10]; at 5 µM, OCI-P5x cells, without rucaparib) 78.1%
